Assay results from PubChem BioAssay (NCI).
“And” between values parts separate entries of the source, which are not always exact repeats. Equal values may be shown once. This is part of a sample that, as a whole, favours compounds with a hit. Of some 79,000 tested, about 15% had one in any assay. The source made the active and inactive calls. Cut-off read from the data, not from the text of the source: active = growth inhibition above about 70%; inactive = the rest.

Experiments:
[1] = NCI Yeast Anticancer Drug Screen. Data for the rad50 strain (AID 155);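 note: 0% = growth of vehicle-only cultures of the same strain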; conditions: S. cerevisiae rad50 strain growth inhibition; at 50.0 µM; active compounds read high
Outline: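 Genetically altered yeast (DNA repair pathway); compound treatment; growth inhibition vs vehicle ctrl.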

[2] = NCI Yeast Anticancer Drug Screen. Data for the mec2-1 strain (AID 157); conditions: S. cerevisiae mec2-1 strain, at 50.0 µM, active compounds read high
Outline: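 Readout is yeast growth inhibition, normalised to vehicle-treated controls, in the mec2-1 strain exposed to compound.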

[3] = NCI Yeast Anticancer Drug Screen. Data for the sgs1 mgt1 strain (AID 161);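 note: 0% = growth of cultures given vehicle only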; conditions: S. cerevisiae sgs1 mgt1 strain, at 50.0 µM, active compounds read high
Outline: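 Growth of a repair-deficient yeast mutant was monitored after compound treatment and expressed as inhibition relative to vehicle-treated cultures.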

[4] = NCI Yeast Anticancer Drug Screen. Data for the cln2 rad14 strain (AID 165);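 note: 0% = growth equal to vehicle treated cultures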; conditions: S. cerevisiae cln2 rad14 strain, at 50.0 µM, active compounds read high
Outline: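 Relative to vehicle controls, growth inhibition of compound-treated cln2 rad14 yeast was recorded.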

[5] = NCI Yeast Anticancer Drug Screen. Data for the bub3 strain (AID 167); conditions: S. cerevisiae bub3 mutant strain, at 50.0 µM, active compounds read high
Outline: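 Yeast carrying a defined mutation is treated with each compound, and growth is compared with that of vehicle-exposed cells to give inhibition.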

[6] = NCI Yeast Anticancer Drug Screen. Data for the mlh1 rad18 strain (AID 175); conditions: S. cerevisiae mlh1 rad18 strain growth inhibition; at 50.0 µM; active compounds read high
Outline: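 Test agents were incubated with a yeast strain of defined genotype (DNA damage repair defect). Inhibition of growth was derived by comparison with vehicle-exposed cultures.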

Measured: growth inhibition

O=C(Nc1ccc(Cl)cc1C(=O)c1ccccc1)c1ccc(Cl)cc1
inactive: [1] -5.95% | [2] 10.1% | [3] 4.25% | [4] -2% | [5] 25.9% | [6] 9.55%

Cc1nccn1-c1ccc(Cl)cc1N=Cc1ccc(N(CCCl)CCCl)cc1Cl
active: [6] 71.5%
inactive: [1] 38.4% | [2] 47.5% | [3] 68.5% | [4] 33.8% | [5] 43%

O=S(=O)(c1ccccc1)N1CN2CCN(C2)C1
inactive: [1] 17.6% | [2] 7.2% | [3] 31.6% | [4] 2.65% | [5] 5.5% | [6] 10.4%

CCOC(OCC)C(CC)[Se]c1ccccc1 (stereo not given)
inactive: [1] 4.45% | [2] -9.6% | [3] 13.4% | [4] 0.6% | [5] 2.7% | [6] -7.9%

CN1C(=O)N(C)P1(Cl)(Cl)Cl
inactive: [1] 18.6% | [2] -6.15% | [3] 3.15% | [4] -36.6% | [5] 0.2% | [6] -14.9%

CCOP(=O)(OCC)C(=C(Cl)Cl)C(Cl)Cl
active: [1] 82.6% | [2] 85.2%
inactive: [3] 8.75% | [4] 37.6% | [5] -17.1% | [6] 49.8%

O=[N+]([O-])c1ccc(C#Cc2ccc(N(CCCl)CCCl)cc2)cc1
inactive: [1] 1.95% | [2] -8.85% | [3] 7.5% | [4] -65.5% | [5] 9.2% | [6] -3.95%

O=P(N1CCOCC1)(N1CC1)N1CC1
inactive: [1] 15.4% | [2] -7.35% | [3] -0.15% | [4] 13.7% | [5] 9% | [6] 34.7%

CN(C)CCNC(=O)c1c([N+](=O)[O-])ccc(N(CCCl)CCCl)c1[N+](=O)[O-]
inactive: [1] 12.7% | [2] -11.4% | [3] -9.9% | [4] -27.7% | [5] 13.2% | [6] -2.65%

COc1ccc(CO)cc1
inactive: [1] -1.5% | [2] -10.1% | [3] 11.3% | [4] -12.8% | [5] -17.3% | [6] -13.7%

CNC(=O)Oc1ccccc1N
inactive: [1] -2.8% | [2] -1.15% | [3] -5.05% | [4] 3.7% | [5] -25.2% | [6] -5.2%

CC(CCF)C(N)C(=O)O (stereo not given)
inactive: [1] 1.8% and -0.7% | [2] 28.9% and 5.4% | [3] 28.9% and -9.4% | [4] -0.8% and -0.2% | [5] 43% and 20.7% | [6] 19.5% and -7.8%

C/C=C(\CC)C1(C(C)C)C(=O)NC(=O)NC1=O
inactive: [1] 12.2% | [2] -1.35% | [3] -6.3% | [4] -33.9% | [5] 2% | [6] 10.4%

CC(C)CCON=C(N)N
inactive: [1] -23.8% | [2] -2.25% | [3] -13.7% | [4] -40% | [5] -5.6% | [6] 2.55%

Cc1ccc(-n2cnc3c(N(CCCl)CCCl)ncnc32)cc1
inactive: [1] 10.3% | [2] 0.55% | [3] -1.45% | [4] 5.55% | [5] 23.5% | [6] -3.15%

CN(C)CCNC(=O)c1cccc(COC(=O)Nc2ccc(N(CCCl)CCCl)cc2)c1[N+](=O)[O-]
inactive: [1] -3.55% | [2] -15.8% | [3] 1.2% | [4] -49.8% | [5] -3.65% | [6] -11.9%

O=[N+]([O-])c1cccc(/C=C/c2ccc(S(=O)(=O)F)cc2)c1
active: [1] 97.5% | [2] 93.8% | [3] 96.8% | [4] 93.8% | [5] 97.2% | [6] 97.3%

[Cl][Cd][Cl]
inactive: [1] 54.5% | [2] 25.5% | [3] 2.6% | [4] 35.5% | [5] 13.2% | [6] 2.15%

CCOP(=O)(NCCc1ccccc1)OCC
inactive: [1] -36.6% | [2] -37.4% | [3] -7.3% | [4] -3.9% | [5] -33% | [6] -12.4%

Cc1cc(N(CCCl)CCCl)ccc1C=N/C(C#N)=C(\N)C#N
inactive: [1] 2.05% | [2] -9.05% | [3] -4.8% | [4] -8.6% | [5] -1.9% | [6] -4.85%
